In the library only some 3.4% were active in any assay of this set; here they are far more common.
PLC-gamma1 inh – PLC-gamma1 enzyme inhibitors, primary screen, biochemical, fluorescence, purified enzyme. fluorogenic substrate. inhibition, % at 12.2 µM. 1-phosphatidylinositol 4,5-bisphosphate phosphodiesterase gamma-1 (Homo sapiens), P19174. 370,000 tested, 0.84% active. AID 720700, 2013; in the data active means inhibition above about 9.5%
proKLK7 act – proKLK7 zymogen activators, primary screen, biochemical, fluorescence intensity | Kallikrein-7 (Homo sapiens), P49862 | purified proKLK7, EDANS-DABCYL substrate fluorescence; 100% is mature enzyme control, 0% vehicle | activation, % at 7 µM | 370,000 tested, 0.9% active | AID 652039, 2013;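 active means activation above the mean of all tested compounds plus 3 SD, computed per campaign excluding outliers beyond control limits, cut at about 13% in these data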
sPLA2-III inh – human group III sPLA2 inhibitors, primary screen, biochemical, QFRET, BODIPY PC-A2 liposome substrate; Group 3 secretory phospholipase A2 (Homo sapiens), Q9NZ20; QFRET BODIPY PC-A2 liposome hydrolysis, fluorescence; inhibition, % at 12.2 µM; 370,000 tested, 0.56% active; AID 743126, 2013;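 active means inhibition above mean plus 3 SD of compounds lying within the high and low control bounds, cut at about 19% in these data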
Target sequence (Q9NZ20 whole entry, looked up): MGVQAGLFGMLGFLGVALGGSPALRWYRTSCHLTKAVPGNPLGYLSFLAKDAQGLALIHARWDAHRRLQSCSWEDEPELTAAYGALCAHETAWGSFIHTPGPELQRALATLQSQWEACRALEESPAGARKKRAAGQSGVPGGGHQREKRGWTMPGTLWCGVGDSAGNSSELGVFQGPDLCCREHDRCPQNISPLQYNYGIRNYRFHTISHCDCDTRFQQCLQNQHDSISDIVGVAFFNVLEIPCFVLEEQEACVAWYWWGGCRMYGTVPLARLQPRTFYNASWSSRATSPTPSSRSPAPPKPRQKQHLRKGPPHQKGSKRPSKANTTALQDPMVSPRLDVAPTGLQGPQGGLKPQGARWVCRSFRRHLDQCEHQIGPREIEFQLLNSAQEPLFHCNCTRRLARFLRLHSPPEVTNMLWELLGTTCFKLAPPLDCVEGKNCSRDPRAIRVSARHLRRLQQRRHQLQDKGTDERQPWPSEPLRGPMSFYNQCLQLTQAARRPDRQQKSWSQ
ADAM17 inh – ADAM17 inhibitors, primary screen, biochemical, QFRET; recombinant ADAM17, EDANS/DABCYL FRET peptide cleavage; 370,000 tested, 0.83% active; inhibition, % at 6.95 µM; AID 720648, 2013;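 active means inhibition above the mean of compounds lying between control limits plus 3 SD, set per campaign, cut at about 8.5% in these data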
ADAM10 inh – human ADAM10 inhibitors, primary screen, biochemical, QFRET, HTS; Disintegrin and metalloproteinase domain-containing protein 10 (Homo sapiens), O14672; recombinant ADAM10, EDANS/DABCYL FRET peptide cleavage, 3 h; inhibition, % at 7 µM; 370,000 tested, 0.62% active; AID 720582, 2013;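 active means inhibition above a per-campaign cutoff equal to the mean of compounds falling between control-based bounds plus 3 SD, cut at about 20% in these data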
PLC-beta3 inh – human PLC-beta3 inhibitors, primary screen, biochemical, fluorescence; 1-phosphatidylinositol 4,5-bisphosphate phosphodiesterase beta-3 (Homo sapiens), Q01970; Purified PLC-beta3, fluorogenic substrate; inhibition, % at 12.2 µM; 370,000 tested, 0.18% active; AID 720704, 2013
ADAM10 counter – ADAM10 inhibitors, counter-screen for ADAM17 exosite inhibitor project, biochemical, FRET, human ADAM10; shares compounds with ADAM17 inh; recombinant ADAM10, EDANS/DABCYL FRET peptide cleavage, 3 h; inhibition, % at 6.95 µM; 2,900 tested, 47% active; AID 743256, 2014;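 active means mean inhibition over the triplicate runs exceeds the activity threshold set in the earlier primary screen, cut at about 20% in these data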
ADAM17 confirm – ADAM17 inhibitors, hit retest, confirmation, biochemical, QFRET peptide cleavage. inhibition, % at 6.95 µM. 2,900 tested, 65% active. recombinant ADAM17, EDANS/DABCYL QFRET peptide cleavage. shares compounds with ADAM17 inh;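 active means mean inhibition across replicates above the hit cutoff set in the primary screen, cut at about 8.5% in these data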
PLCg1 ctr – PLC-gamma1 enzyme inhibitors, counter-screen for PLC-beta3 inhibitor project, biochemical, fluorescence; shares compounds with PLC-gamma1 inh; purified PLC-gamma1, fluorogenic substrate; inhibition, % at 12.3 µM; 3,300 tested, 3.1% active; AID 743258, 2014; in the data active means inhibition above about 9.5%
PLCb3 confirm – PLC-beta3 inhibitor confirmation, biochemical, fluorescence, purified enzyme; shares compounds with PLC-gamma1 inh; fluorogenic substrate fluorescence; 3,300 tested, 1% active; AID 743261, 2014; inhibition, % at 12.3 µM
Of the large screens only hits and unclear results are named; the others gave an inactive call (follow-up assays come after a bar, where shown). Unless noted, no stated cut-off is given here; in the data, active means inhibition above about 11%; inactive means the rest.

CN1/C(=C/C(=O)C2CCC2)Sc2ccccc21	PLC-gamma1 inh 11, ADAM17 inh 12 | ADAM10 counter inactive | ADAM17 confirm inactive | PLCg1 ctr inactive | PLCb3 confirm inactive
O=C(Nc1ccc(N2CCN(C(=O)c3cccs3)CC2)c(Cl)c1)c1ccco1	PLC-gamma1 inh 14, ADAM17 inh 9.0 | ADAM10 counter inactive | ADAM17 confirm inactive | PLCg1 ctr inactive | PLCb3 confirm inactive
CN(Cc1ccccc1)C(=O)c1cccc(NC(=O)Cc2ccc(NC(=O)C3CCCN(C(=O)c4ccccc4)C3)cc2)c1 (stereo unspecified)	PLC-gamma1 inh 12, ADAM17 inh 11 | ADAM10 counter inactive | ADAM17 confirm inactive | PLCg1 ctr inactive | PLCb3 confirm inactive
Brc1ccc(OCc2nc(-c3ccccn3)n[nH]2)cc1	none
CCOc1ccc(NC(=O)CC2SC(=O)N(c3ccccc3)C2=O)cc1 (stereo unspecified)	PLC-gamma1 inh 9.9, ADAM17 inh 9.6 | ADAM10 counter inactive | ADAM17 confirm 41.3 | PLCg1 ctr inactive | PLCb3 confirm inactive
CN(Cc1ccccc1)C(=O)CN1C(=O)NC2(CCCCCCC2)C1=O	PLC-gamma1 inh 12.7, ADAM17 inh 8.8 | ADAM10 counter inactive | ADAM17 confirm inactive | PLCg1 ctr inactive | PLCb3 confirm inactive
Cc1ccc(S(=O)(=O)NCc2ccccc2)cc1	none
Nc1ccc(Oc2ccc(N)c([N+](=O)[O-])c2)cc1[N+](=O)[O-]	none
C=CCNc1cccc(Br)c1	ADAM17 inh 9.1, PLC-beta3 inh 11 | ADAM10 counter inactive | ADAM17 confirm inactive | PLCg1 ctr inactive | PLCb3 confirm inactive
CCOC(=O)n1c(=O)[nH]c2ccc(Br)cc21	none
COC(=O)c1cc(S(=O)(=O)N2CCOCC2)c(Cl)cc1N1CCOCC1	none
O=C(CN1C(=O)NC2(CCCCCCC2)C1=O)NCc1ccc(Cl)cc1	PLC-gamma1 inh 12.0, ADAM17 inh 11.3 | ADAM10 counter inactive | ADAM17 confirm inactive | PLCg1 ctr inactive | PLCb3 confirm inactive
O=C(N[C@H](Cc1ccccc1)C(=O)NCc1ccc(OC(F)(F)F)cc1)[C@H]1O[C@@H](n2ccc(=O)[nH]c2=O)[C@H](O)[C@@H]1O	none
COc1cccc(Oc2ccc(S(=O)(=O)N3CCCC3)cc2[N+](=O)[O-])c1	PLC-gamma1 inh 9.6, ADAM17 inh 8.7 | ADAM10 counter inactive | ADAM17 confirm inactive | PLCg1 ctr inactive | PLCb3 confirm inactive
